Compounds with a hit are over-represented: about 3.3% of the library has one in this group of screens.
Sm TGR inh: S. mansoni TGR enzyme inhibition | Q962Y6 | purified TGR, DTNB reduction, TNB absorbance 405 nm | Potency, µM (titrated, usually from 114 µM), inactives show at the top dose activity change, negative = inhibition, most hits filed as inhibitors | 360,000 tested, 3% active | AID 485364; note: nearly all actives have a fitted effect of over 60% in size
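TGR 20 nM + NADPH 100 uM (dispensed conc.), cpd preinc 15 min RT; start with NADPH (500 uM addition) then DTNB (15 mM addition). Kinetic TNB absorbance, 405 nm filter. Four-parameter Hill fit across titration.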
Giardia FBPA inh: inhibitors of Giardia lamblia fructose-1,6-bisphosphate aldolase; Potency, µM (highest dose often 59.6 µM), for the others: top-dose activity, negative = inhibition, most hits filed as inhibitors; purified Giardia FBPA; A8B2U2; 290,000 tested, 0.71% active; note: nearly all actives have a fitted effect of over 55% in size
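40 nM FBPA preincubated 10 min at RT with compound (up to 57.5 uM final), then substrate plus GAPDH/TPI/NAD/arsenate coupling and diaphorase/resazurin added. Fluorescence read after 20 min at RT, 525/598 nm.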
RE007 growth inh: less growth of the S. pombe RE007 Vpr strain. S. pombe RE007 Vpr strain, BacTiter-Glo ATP luminescence, 24 h. Potency, µM (highest dose often 92.2 µM), without a hit: at the top dose activity change, negative = less growth, usual class: inhibitors. 360,000 tested, 0.21% active. AID 651644; active = well fitted falling curve with a large enough effect; inconclusive = small, poorly fitted or top-dose-only effect; inactive = no such curve, though single readings can be large or run the other way; note: nearly all actives have a fitted effect of over 50% in size
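Fission yeast strain RE007, carrying one chromosomally integrated HIV-1 vpr copy, was seeded at OD 0.01 in PMG+AL medium with 23 nL pinned compound. After 24 h at 30 °C and 99% humidity, viability was read by BacTiter-Glo luminescence.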
TbPYK inhibitor: T. brucei pyruvate kinase inhibition | TbPYK enzyme, Kinase-Glo Plus ATP luminescence, 45 min | Potency, µM (titrated, usually from 76.8 µM), without a hit: at the top dose activity, negative = inhibition, most hits filed as inhibitors | 410,000 tested, 0.12% active; note: nearly all actives have a fitted effect of over 50% in size
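Luminescent Kinase-Glo Plus end-point after 45 min room-temperature reaction of T. brucei pyruvate kinase started with 130 uM ADP (final). Buffer TEA 50 mM pH 7.2 with KCl, MgCl2, BSA, Tween-20; titration-based qHTS with fitted concentration-effect curves.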
LmPK inhibitor: LmPK (Leishmania mexicana) enzyme inhibition | Potency, µM (series often up to 57.5 µM), for the others: top-dose activity change, negative = inhibition, most hits filed as inhibitors | purified LmPK, Kinase-Glo ATP luminescence, 1 h | 290,000 tested, 0.37% active
Target sequence (Q27686 whole entry, looked up): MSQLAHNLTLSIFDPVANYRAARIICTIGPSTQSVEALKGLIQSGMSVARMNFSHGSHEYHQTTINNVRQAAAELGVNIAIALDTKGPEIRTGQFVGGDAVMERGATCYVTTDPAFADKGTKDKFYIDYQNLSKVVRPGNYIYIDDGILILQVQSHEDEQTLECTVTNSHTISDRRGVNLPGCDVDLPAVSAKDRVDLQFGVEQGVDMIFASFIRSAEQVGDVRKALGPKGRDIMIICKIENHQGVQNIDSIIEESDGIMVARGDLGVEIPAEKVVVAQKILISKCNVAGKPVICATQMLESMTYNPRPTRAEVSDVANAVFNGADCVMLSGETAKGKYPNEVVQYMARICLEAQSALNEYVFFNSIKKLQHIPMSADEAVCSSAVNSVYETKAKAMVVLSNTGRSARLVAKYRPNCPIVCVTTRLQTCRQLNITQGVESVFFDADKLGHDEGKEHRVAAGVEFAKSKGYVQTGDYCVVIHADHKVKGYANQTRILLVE
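In 50 mM imidazole pH 7.2 with 7 mM MgCl2, LmPK (0.1 nM) turned over PEP (0.5 mM) and ADP (0.1 mM) for 1 h at room temperature. Luciferase read-out of ATP.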
Numbers without * were called inactive; ? = inconclusive; · = no result shown; [ ] = another dose, or the depositor's remark. Unless noted, calls come from the whole dose curve; as a rule, active = well fitted curve in the direction sought with a large enough effect; inconclusive = small, poorly fitted or top-dose-only effect, or another doubt; inactive = no such curve, though single readings can be large; an effect the other way counts as inactive or inconclusive. % is set by controls: 0 for no effect and ±100 for the full control effect; potency is the fitted concentration of half-maximal effect.

SMILES	Sm TGR inh	Giardia FBPA inh	RE007 growth inh	TbPYK inhibitor	LmPK inhibitor
C/C(CC(=O)N1CCN(C=O)CC1)=N\NC(=O)c1cc2ccccc2cc1O	-21%	?	-5%	5%	5%
CCOC(=O)C1=C(O)/C(=C\c2ccc(O)c(OCC)c2)N=C1C	40µM*	-26%	-10%	-5%	-3%
NC(=O)Nc1ccc(C(=O)OCC(=O)N2CCc3ccccc3C2)cc1	-15%	·	5%	-2%	·
O=C1ON=C(c2cccc([N+](=O)[O-])c2)/C1=C/c1ccc(O)cc1	10µM*	?	-6%	?	1%
O=C(Nc1ccc2oc(-c3cccnc3)nc2c1)c1ccc(-c2cccc(Cl)c2)o1	35µM*	·	·	-7%	·
Cc1cc(C)n(CCc2nc(-c3ccc(-c4ccccc4)cc3)cs2)n1	5%	0%	6%	-3%	-1%
CS(=O)(=O)c1ncc(N(Cc2ccccc2)Cc2ccco2)c(C(=O)Nc2cccc(C(F)(F)F)c2)n1	9%	·	·	3%	·
O=C(Nc1ccccc1C(=O)N/N=C/c1ccco1)c1ccccc1	-7%	-7%	?	-9%	?
O=C(Nc1cc(C(=O)N2CCCC2)ccc1N1CCCC1)c1ccccc1F	0%	-11%	4%	1%	-23%
COc1ccc(C(C)=O)cc1COC(=O)c1cccnc1SC	3.2µM*	-1%	3%	-2%	6%
O=C(NCC(=O)N1CCN(S(=O)(=O)c2ccccc2F)CC1)c1ccc2c(c1)OCO2	35%	·	9%	3%	·
CC(C)N(Cc1cc2ccccc2[nH]c1=O)C(=O)c1ccco1	28µM*	-11%	-12%	1%	0%
COc1ccccc1-c1nc(S(=O)(=O)c2ccccc2)c(N2CCCCC2)o1	0.79µM*	-9%	1%	2%	6%
CN1/C(=C\C=C(/C#N)C(=O)Nc2ccccc2F)C(C)(C)c2ccccc21	-8%	-2%	13%	-5%	0%
O=C(Cn1cccc1)N1CCN(C(c2ccccc2)c2ccccc2)CC1	40µM*	0%	-21%	-3%	8%
COc1ccc(NC(C)=O)cc1NC(=O)c1c(C)noc1C	·	·	0%	-13%	·
CCOC(=O)c1cc(C)sc1/N=C/C1C(=O)NC(=S)NC1=O	4.5µM*	?	1%	-29%	6%
Cc1[nH][nH]c(=O)c1C(c1ccc(N(C)C)c(Br)c1)c1c(C)[nH][nH]c1=O	-3%	-2%	-1%	-15%	-1%
COc1ccc(C(=O)/C=C/C(=O)N(CC(=O)NC2CCCCC2)CC2CCCO2)c(O)c1 (stereo unspecified)	1.3µM*	-5%	-2%	?	-25%
COc1ccc(C2C(C(=O)N3CCOCC3)CCC(=O)N2c2cc(OC)c(OC)c(OC)c2)cc1 (stereo unspecified)	-10%	0%	-18%	5%	-2%
Oc1cncc(Cc2ccccc2)c1	32µM*	1%	23%	0%	-3%
Cc1cc(C(=O)Nc2cccc(C)c2C)c2c(C)nn(-c3cccc(F)c3)c2n1	-2%	·	·	-12%	·
CC1(C)CC(=O)C2=C(C1)N(Cc1ccco1)C(=O)C2(NC(=O)c1ccc(Cl)cc1Cl)C(F)(F)F (stereo unspecified)	1%	0%	-5%	-7%	-2%
O=C(/C=C/c1cccnc1)/C=C/c1cccnc1	3.2µM*	-1%	?	-22%	-8%
O=C1NC(c2cccc(Br)c2)=N/C1=C\c1ccco1	79µM*	?	-9%	1%	3%
SMILES	Sm TGR inh	Giardia FBPA inh	RE007 growth inh	TbPYK inhibitor	LmPK inhibitor
CC(=O)Nc1ccc(S(=O)(=O)N(C)CC(=O)OCC(=O)N2CCN(C(=O)c3ccco3)CC2)cc1	50µM*	·	-10%	-5%	·
C=CCn1c(SCC(=O)Nc2ccc(C(=O)O)cc2)nc2scc(-c3ccccc3)c2c1=O	·	·	3%	8%	·
C=CCn1c(SCC(=O)NC2CCCC2)nc2scc(-c3ccco3)c2c1=O	11µM*	6%	9%	-29%	0%
O=C(c1ccc(NC(=O)C2(c3ccccc3)CCCC2)cc1)N1CCOCC1	0%	0%	1%	-2%	5%
O=[N+]([O-])c1ccccc1/C=C/C=N/n1c(-c2ccc(Cl)cc2)n[nH]c1=S	-1%	5%	-7%	?	0%
COc1cc(OC)cc(-c2c(C#Cc3ccsc3)c3cc(-c4ccc(OC)nc4)ccc3n2C)c1	28µM*	·	-12%	0%	·
O=C(CN(Cc1ccccc1)S(=O)(=O)c1ccc(Br)cc1)N/N=C/c1ccccc1C(=O)O	7%	3%	12%	-2%	3%
CCOC(=O)c1cc(-c2ccccc2)n(CCC(=O)O)c1C	3%	1%	-8%	0%	5%
CC(=O)NC(c1ccc(C(C)C)cc1)c1ccc2cccnc2c1O (stereo unspecified)	0%	16%	?	-12%	1%
Cc1ccc2c(c1Cl)NC(C(=O)O)C1CC(Sc3ccccc3[N+](=O)[O-])C(Cl)C21 (stereo unspecified)	?	4%	13%	-17%	-9%
CCOC(=O)c1ccc(-n2c(CN3CCN(CCO)CC3)nc3ccc([N+](=O)[O-])cc3c2=O)cc1	35µM*	-6%	8%	2%	-1%
CCOC(=O)c1ccc(S(=O)(=O)N2CCN(C3CCCC3)CC2)cc1	13µM*	3%	-4%	-16%	-4%
CC(C)NC(=O)c1nn2c(C(F)(F)F)cc(-c3ccco3)nc2c1Cl	?	-15%	-9%	27%	-5%
O=C(/C=C/c1ccccc1)NCCc1cnc[nH]1	3%	5%	-15%	10%	3%
CCc1ccc(-c2cc(C)no2)cc1S(=O)(=O)Nc1ccc(C)cn1	-12%	·	2%	-3%	-6%
O=C(O)CCc1ccc(-c2ccccc2)n1-c1ccc(C(=O)O)cc1	18µM*	-2%	-12%	-9%	6%
CC(C)c1nnc(NC(=O)c2nc(S(=O)(=O)Cc3ccccc3F)ncc2Cl)s1	32µM*	·	-9%	-9%	-9%
Cc1ccc(N2CSC3=C(C#N)C(c4cccs4)CC(=O)N3C2)cc1 (stereo unspecified)	-22%	?	-2%	?	-22%
CCOc1ccccc1C(=O)NCC(=O)OCCOc1cccc(Cl)c1	-26%	3%	-6%	-2%	6%
C/C(CCC1CC(C)OC1=O)=N\NC(N)=S (stereo unspecified)	37%	15%	8%	0%	4%
O=C(/C=C/c1ccccc1Cl)c1ccccc(=O)c1O	4.5µM*	?	-16%	-10%	-1%
O=C(COC(=O)/C=C/c1ccco1)NCc1ccc2c(c1)OCO2	35µM*	1%	13%	0%	2%
O=[N+]([O-])c1cc([As](=O)(O)c2ccc(O)c([N+](=O)[O-])c2)ccc1O	14µM*	-18%	5%	33%	17%
CCCN1CCC(=O)N([C@H](CSc2ccc(C)cc2)CC(C)C)CC1	40µM*	1%	16%	-4%	5%
COc1ccc(NC2CC(=O)N(c3ccc(C(=O)O)cc3)C2=O)cc1 (stereo unspecified)	-33%	-6%	46%	1%	0%
Cc1ccc([C@@H]2C3COCC=C3C(C#N)=C(N)C2(C#N)C#N)o1 (stereo partly specified)	35µM*	?	-4%	?	1%

Screens deposited in PubChem by National Center for Advancing Translational Sciences (NCATS).
